Assay [1] deals with T1, Aspartate--tRNA(Asp/Asn) ligase (Mycobacterium tuberculosis (strain ATCC 25618 / H37Rv)) (UniProt P9WFW3).
T1 sequence (whole entry): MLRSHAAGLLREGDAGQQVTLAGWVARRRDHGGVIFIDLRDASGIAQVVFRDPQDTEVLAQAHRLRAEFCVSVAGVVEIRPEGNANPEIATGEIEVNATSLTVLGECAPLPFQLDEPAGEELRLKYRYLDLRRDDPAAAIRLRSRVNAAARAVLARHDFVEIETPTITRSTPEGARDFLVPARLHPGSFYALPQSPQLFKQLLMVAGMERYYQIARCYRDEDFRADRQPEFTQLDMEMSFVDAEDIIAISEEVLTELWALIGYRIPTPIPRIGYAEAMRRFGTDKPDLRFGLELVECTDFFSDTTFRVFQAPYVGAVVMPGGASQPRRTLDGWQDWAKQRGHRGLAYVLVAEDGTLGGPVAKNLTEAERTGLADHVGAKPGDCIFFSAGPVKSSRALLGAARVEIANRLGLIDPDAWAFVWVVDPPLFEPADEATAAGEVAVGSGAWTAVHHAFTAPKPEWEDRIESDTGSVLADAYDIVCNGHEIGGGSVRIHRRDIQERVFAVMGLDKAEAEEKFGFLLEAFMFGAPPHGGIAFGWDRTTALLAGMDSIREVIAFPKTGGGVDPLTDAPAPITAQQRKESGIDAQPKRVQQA
The experiment in a line: Assay for Asp RNA synthetase-1 from Mycobacterium tuberculosis. More on the design: scale not given: direction of the effect not stated beside the values. Type of assay: functional. The settings on record: 30 µM.

The target of assay [2] is Shiga toxin 2 (Escherichia coli O157:H7) (UniProt P09385+P09386). The experiment in a line: E. coli 0.157:H7 Shiga Toxin SOP - stx2 screening assay. Type of assay: functional. Also on record: scale not given: direction of the effect not stated beside the values. Particulars: 30 µM.

As for `COc1ccc(CCN2CCc3c(nc(C4CC4)n3C)C2)cc1`, the Percent Effect was 4.19% in assay [1] and -51.7% in assay [2].
For `O=S(=O)(NC1=NCN(CCc2cccs2)CN1)c1ccc(F)cc1`, in that order: -0.523% and -18.8%.
Taken in the same sequence, the figures for `O=C(c1ccc(F)c(F)c1)N1CCCC(Nc2ccc(F)cc2)C1` (stereo not drawn) were 0.212% and 11.2%.
As to `CC[C@@]1(O)CCN(C(=O)c2ccc(-c3cccc(F)c3)cc2)C[C@H]1O`, the Percent Effect in assay [1] is 3.54%; in assay [2], 5.77%.
Take `Cc1nc(CN2CCCC(Cn3cc(CCO)nn3)C2)c[nH]1` (stereo not drawn): the results for the Percent Effect in assay [1] and in assay [2] were 0.881% and -6.46%, respectively.
For the compound `Cc1noc(C(C)C)c1C(=O)NCC(c1ccsc1)N(C)C` (stereo not drawn), the Percent Effect in assay [1] is 3%; in assay [2], -2.68%.
For `COCCN1CC[C@@H](O)[C@@H]1Cc1ccccc1`, in that order: 1.19% and -38.2%.
Taken in the same sequence, the figures for `Cc1cncc(C2CCCN(C(=O)c3ccc(C)[nH]c3=O)C2)n1` (stereo not drawn) were 0.25% and -13%.
Taken in the same sequence, the figures for `COCc1nc(C(=O)N2CCCCC2Cn2cccn2)cs1` (stereo not drawn) were 1.01% and 16.6%.
`CN(C)C(CNC(=O)c1cc2c([nH]c1=O)CCCC2=O)c1ccsc1` (stereo not drawn): the Percent Effect in assay [1] was 2.97%; in assay [2], -21.1%.
In the case of `O=C(CSc1nc2c(cnn2CCO)c(=O)[nH]1)N1CCCCCC1`, the results for the Percent Effect in assay [1] and in assay [2] were -7.88% and -8.39%, respectively.
Taken in the same sequence, the figures for `O=C(Cc1ccc2c(c1)CCCC2)NCCc1ccccn1` were 2.5% and 29.1%.
For `Cc1ccc(CC(=O)N2CCCC(c3nc(C)cs3)C2)cn1` (stereo not drawn), the Percent Effect was 2.77% in assay [1] and 7.66% in assay [2].
As for `Cc1cc(CN(C)C(=O)c2ccc(Cl)c(S(C)(=O)=O)c2)no1`, the figures for the Percent Effect in assay [1] and in assay [2] were -2.25% and -3.87%, respectively.
In the case of `CC(C)S(=O)(=O)NCC1CCCN(C(=O)c2ccc3c(c2)OCCO3)C1` (stereo not drawn), the values for the Percent Effect in assay [1] and in assay [2] were 6.79% and -18.1%, respectively.
For `CC(Cn1cccn1)NCc1nc(-c2cccc(Cl)c2)no1` (stereo not drawn), the Percent Effect in assay [1] was -3.34%; in assay [2], 22.5%.
For `Cc1nc(C2CCCN2CCCS(=O)(=O)N(C)C)no1` (stereo not drawn), in that order: -1.34% and -7.71%.
Take `N#Cc1c(F)cccc1N1CCN(S(=O)(=O)c2cccs2)CC1`: the Percent Effect is 4.83% in assay [1] and -12.3% in assay [2].
In the case of `O=C(NCCN1CCOCC1)c1cc(-c2ccc3c(c2)CCO3)n[nH]1`, the Percent Effect in assay [1] is 2.35%; in assay [2], -67.8%.
